# This is part of a sample that, as a whole, favours compounds with a hit. Of some 79,000 tested, about 15% had one in any assay. Values without a mark were called inactive. Active and inactive are the calls of the source. Cut-off read from the data, not from the text of the source: active = growth inhibition above about 70%; inactive = the rest.
# Legend:
# [1] = NCI Yeast Anticancer Drug Screen. Data for the rad50 strain (AID 155);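 note: 0% = growth of vehicle-only cultures of the same strain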; conditions: S. cerevisiae rad50 strain growth inhibition, active compounds read high
# Procedure, shortened: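 A DNA repair-deficient yeast mutant serves as the test organism; compound-induced growth inhibition is calculated against vehicle-treated cells.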
# [2] = NCI Yeast Anticancer Drug Screen. Data for the mec2-1 strain (AID 157); conditions: S. cerevisiae mec2-1 strain, active compounds read high
# Procedure, shortened: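 Yeast mec2-1 mutant treated with compound. Readout: growth inhibition vs vehicle controls.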
# [3] = NCI Yeast Anticancer Drug Screen. Data for the sgs1 mgt1 strain (AID 161);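 note: 0% = growth of cultures given vehicle only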; conditions: S. cerevisiae sgs1 mgt1 strain, active compounds read high
# Procedure, shortened: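 Test agents were incubated with a DNA-repair-mutant yeast strain. Growth was then read and compared against vehicle-treated controls.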
# [4] = NCI Yeast Anticancer Drug Screen. Data for the cln2 rad14 strain (AID 165);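 note: 0% = growth equal to vehicle treated cultures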; conditions: S. cerevisiae cln2 rad14 strain, active compounds read high
# Procedure, shortened: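 cln2 rad14 yeast strain; compound exposure; growth inhibition read vs vehicle controls.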
# [5] = NCI Yeast Anticancer Drug Screen. Data for the bub3 strain (AID 167); conditions: S. cerevisiae bub3 mutant strain, active compounds read high
# Procedure, shortened: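 Inhibition values come from growth of compound-treated mutant yeast normalised to vehicle-treated controls.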
# [6] = NCI Yeast Anticancer Drug Screen. Data for the mlh1 rad18 strain (AID 175); conditions: S. cerevisiae mlh1 rad18 strain growth inhibition, active compounds read high
# Procedure, shortened: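 Yeast w/ defined DNA-repair lesions; compound exposure; growth vs vehicle controls → % inhibition.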
# [7] = at 5.0 µM (retest, dose inferred, filed as 0.5)
# [8] = at 50.0 µM (retest, dose inferred, filed as 5.0)
SMILES,"growth inhibition [1, 7]","growth inhibition [1, 8]",growth inhibition ([1]; at 50.0 µM),"growth inhibition [2, 7]","growth inhibition [2, 8]",growth inhibition ([2]; at 50.0 µM),"growth inhibition [3, 7]","growth inhibition [3, 8]",growth inhibition ([3]; at 50.0 µM),"growth inhibition [4, 7]","growth inhibition [4, 8]",growth inhibition ([4]; at 50.0 µM),"growth inhibition [5, 7]","growth inhibition [5, 8]",growth inhibition ([5]; at 50.0 µM),"growth inhibition [6, 7]","growth inhibition [6, 8]",growth inhibition ([6]; at 50.0 µM)
c1ccc2c(c1)c1cccc3c4c5ccccc5c5cccc(c2c13)c54,-1%,-1%,1.9%,-2%,0%,15.7%,-2%,-1%,11.4%,1%,-5%,78.1% (active),0%,1%,-1.25%,-3%,-2%,14.6%
c1cc[c]([Sn]([c]2ccccc2)([c]2ccccc2)[CH]2CCCCC2)cc1,1%,89% (active),92.7% (active),7%,94% (active),97.2% (active),20%,93% (active),97.7% (active),-2%,91% (active),98.3% (active),1%,93% (active),98% (active),19%,91% (active),97% (active)
Cc1ccc([PH+](c2ccc(C)cc2)c2ccc(C)cc2)cc1.Cc1ccc([PH+](c2ccc(C)cc2)c2ccc(C)cc2)cc1.[Cl][Hg][Cl],98% (active),95% (active),47.6%,99% (active),98% (active),97.2% (active),99% (active),95% (active),99.5% (active),93% (active),96% (active),29.3%,98% (active),95% (active),99.3% (active),99% (active),94% (active),95.9% (active)
O=C(COc1ccc(Cl)c(Cl)c1)N(Cc1ccccc1)Cc1ccc[n+](Cc2ccc(S(=O)(=O)F)cc2)c1,4%,99% (active),43.5%,-59%,100% (active),51.9%,1%,100% (active),53.6%,5%,98% (active),56.9%,3%,99% (active),52.5%,4%,99% (active),59.4%
CCC[CH2][Sn]1([CH2]CCC)[O]C(c2ccccn2)S(=O)(=O)[O]1 (configuration not stated),19%,19%,90.2% (active),12%,12%,91.2% (active),18%,18%,90.1% (active),5%,5%,90.5% (active),1%,1%,91.3% (active),10%,10%,88.3% (active)
C[As](C)SCC1OC2OC(C)(C)OC2C2OC(C)(C)OC12 (configuration not stated),28%,97% (active),91.5% (active),21%,99% (active),92.2% (active),45%,83% (active),92.5% (active),48%,73% (active),90.1% (active),44%,99% (active),91.5% (active),24%,96% (active),90.2% (active)
Cc1ccc2c[c]1[Hg][CH2]COS2(=O)=O,33%,98% (active),94.7% (active),16%,99% (active),98% (active),48%,99% (active),97.5% (active),9%,98% (active),98.7% (active),-2%,99% (active),99.2% (active),24%,97% (active),98.2% (active)
C/C(=C\c1ccc2c(c1)OCO2)[N+](=O)[O-],93% (active),98% (active),98.2% (active),7%,100% (active),73.5% (active),16%,97% (active),83.4% (active),-6%,99% (active),40.1%,10%,96% (active),51%,11%,99% (active),70.8% (active)
O=C1CCC[N]1[Hg][N]1CCCC1=O,44%,46%,93.2% (active),40%,51%,94.6% (active),99% (active),99% (active),94.2% (active),66%,97% (active),92% (active),99% (active),98% (active),93.8% (active),33%,51%,92.8% (active)
